From PubChem BioAssay AID651687 (Broad Institute, 2012)
Where “and” joins values, the source holds several entries; their conditions need not be identical. Identical values can stand only once. Among all 350,000 compounds or so, about 600 (0.17%) were called active.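 The calls were made as follows: active = every replicate shows inhibition of at least 40%; inconclusive = mean inhibition at least 40% but some replicate below; inactive = the rest.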 Only a selection was taken, and actives are over-represented in it overall.

assay: compounds lowering acetylated PGC1a in cells – cell-based, U2OS, AlphaScreen, inhibitor mode, primary screen (AID 651687); details: U2OS PGC1a acetylation, AlphaScreen anti-acetyl-lysine; at 15.6 µM; active compounds read high; with virally co-expressed GCN5 acetyltransferase;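 also: 0% = neutral control wells and 100% = positive control wells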

| Compound | inhibition |
| --- | --- |
| O=C(CC(F)(F)F)N1C[C@H]2[C@@H](c3ccccc31)[C@H](CO)N2C(=O)Cc1cccnc1 | 0.596% (inactive) |
| CC(C)NC(=O)N(C)C[C@H]1OCCCC[C@H](C)Oc2ccc(NS(=O)(=O)c3cccs3)cc2C(=O)N([C@H](C)CO)C[C@@H]1C | -3.81% (inactive) |
| Cc1noc(C)c1NC(=O)N(C)C[C@@H]1Oc2ccc(NC(=O)Nc3ccc4c(c3)OCO4)cc2CC(=O)N([C@H](C)CO)C[C@H]1C | -8.32% (inactive) |
| Cc1ccc(S(=O)(=O)N[C@@H]2CC[C@@H](CCn3cc(C(C)C)nn3)O[C@H]2CO)cc1 | -5.62% (inactive) |
| COCC(=O)Nc1ccc2c(c1)OC[C@@H](C)N(C(=O)c1cnccn1)C[C@H](C)[C@@H](OC)CN(C)C2=O | -1.16% (inactive) |
| CC(C)NC(=O)Nc1ccc2c(c1)C(=O)N([C@@H](C)CO)C[C@H](C)[C@H](CN(C)S(=O)(=O)c1ccc(Cl)cc1)OCCCC[C@H](C)O2 | -18.6% (inactive) |
| C[C@H](CO)N1C[C@H](C)[C@H](CN(C)Cc2ccc(C(=O)O)cc2)Oc2ccc(NC(=O)NC3CCCCC3)cc2C1=O | 6.53% (inactive) |
| COc1ccc(NC(=O)CN2C(=O)NC(C)(c3ccccc3)C2=O)cn1 (stereo unspecified) | 0.857% (inactive) |
| CCCN1C[C@@H](C)[C@H](OC)CN(C)C(=O)c2cc(NC(=O)CC)ccc2OC[C@@H]1C | 3.35% (inactive) |
| COc1ccc(NC(=O)/C(Cl)=C(/Cl)S(=O)Cc2ccc(C)cc2)cn1 (stereo unspecified) | 69.3% (active) |
| O=C(C[C@@H]1C[C@@H]2c3cc(NC(=O)c4ccc5c(c4)OCO5)ccc3O[C@@H]2[C@H](CO)O1)NCCc1ccccc1 | -4.93% (inactive) |
| O=C(CSC(=S)N1CCOCC1)c1ccccc1 | -7.05% (inactive) |
| C[C@@H]1CN([C@H](C)CO)C(=O)c2cc(NC(=O)Nc3ccc(F)cc3)ccc2O[C@@H](C)CCCCO[C@@H]1CN(C)S(=O)(=O)c1cn(C)cn1 | -2.5% (inactive) |
| C[C@@H](NC(=O)C[C@@H]1CC[C@@H]2[C@H](COC[C@@H](O)CN2C(=O)Nc2cccc(F)c2)O1)c1ccccc1 | 0.238% (inactive) |
| CNC[C@H]1Oc2cc(C#CC3CCCC3)ccc2S(=O)(=O)N([C@H](C)CO)C[C@@H]1C | -10.8% (inactive) |
| CO[C@H]1CN(C)C(=O)c2cc(NC(=O)c3nc4ccccc4s3)ccc2OC[C@H](C)N(Cc2cccnc2)C[C@@H]1C | 7.17% (inactive) |
| CCN1[C@@H]2Cn3c(ccc(-c4cccnc4)c3=O)[C@H]1[C@@H](C(=O)NC1CCCCC1)[C@@H]2CO | 1.27% (inactive) |
| CCC(=O)N(C)C[C@H]1Oc2cc(-c3ccc(C)cc3)ccc2S(=O)(=O)N([C@@H](C)CO)C[C@H]1C | -11.2% (inactive) |
| C[C@H]1CN([C@@H](C)CO)C(=O)c2cc(C#CC3CCCCC3)cnc2O[C@@H]1CN(C)C(=O)Cc1ccccn1 | -16.1% (inactive) |
| COCC(=O)Nc1ccc2c(c1)[C@H]1C[C@H](CC(=O)NCc3cccnc3)O[C@H](CO)[C@H]1O2 | 5.71% (inactive) |
| C[C@@H]1CN([C@@H](C)CO)C(=O)c2cccc(NC(=O)c3ccc(-c4nccs4)cc3)c2O[C@H]1CN(C)C(=O)Nc1ccccc1 | -1.84% (inactive) |
| CCC(=O)N(C)C[C@H]1Oc2ncc(-c3ccc(C#N)cc3)cc2C(=O)N([C@@H](C)CO)C[C@H]1C | -11.3% (inactive) |

| Compound | inhibition |
| --- | --- |
| CCCNC(=O)C[C@H]1CC[C@@H]2[C@H](COC[C@H](O)CN2CC2CCCCC2)O1 | -2.1% (inactive) |
| O=C(C[C@H]1C[C@@H]2c3cc(NC(=O)c4ccc5c(c4)OCO5)ccc3O[C@@H]2[C@@H](CO)O1)NCc1cccnc1 | -3.47% (inactive) |
| C[C@H](O)C#Cc1ccc([C@H]2[C@H](CO)N3CCCCN(C(=O)c4ccc(F)cc4)C[C@@H]23)cc1 | -4.78% (inactive) |
| C[C@@H]1CN([C@@H](C)CO)C(=O)c2cc(NC(=O)c3ccncc3)ccc2O[C@@H]1CN(C)S(C)(=O)=O | 6.79% (inactive) |
| CCCNC(=O)C[C@H]1CC[C@H]2[C@@H](COC[C@H](O)CN2C(=O)CC)O1 | 3.49% (inactive) |
| N#CC1=C(N)Oc2cc(N)ccc2C1c1ccccc1 (stereo unspecified) | -1.66% (inactive) |
| CO[C@H](C(=O)N(C)C[C@@H]1OCc2ccccc2-c2c(n(C)c3ccccc23)C(=O)N([C@@H](C)CO)C[C@H]1C)c1ccccc1 | -1.42% (inactive) |
| NC(=O)N/N=C\c1cccs1 | 76.7% (active) |
| C[C@H]1CN([C@@H](C)CO)C(=O)c2cc(NC(=O)Nc3ccccc3)ccc2O[C@H]1CN(C)S(C)(=O)=O | -6.24% (inactive) |
| Cc1ccc(S(=O)(=O)N(C)C[C@H]2OCCCC[C@@H](C)Oc3ccc(NC(=O)Nc4ccc(F)cc4)cc3C(=O)N([C@@H](C)CO)C[C@H]2C)cc1 | -6.65% (inactive) |
| C[C@@H]1CCCCO[C@H](CN(C)C(=O)Nc2ccccc2)[C@H](C)CN([C@H](C)CO)C(=O)c2cc(N(C)C)ccc2O1 | 0.535% (inactive) |
| COc1cc(NC(=O)c2cncc(-c3ccc(C#N)cc3)c2)cc(C(=O)Nc2cccc(C(F)(F)F)c2)c1 | 4.55% (inactive) and 7.38% (inactive) |
| CO[C@H]1CN(C)C(=O)c2ccc(NC(=O)C3CC3)cc2OC[C@H](C)N(Cc2ccncc2)C[C@@H]1C | -7.97% (inactive) |
| CN1c2ccc(C#Cc3ccccc3F)cc2[C@@H]2[C@@H](CCN2C(=O)Cc2cccnc2)[C@H]1CO | -8.75% (inactive) |
| C[C@@H]1CN([C@H](C)CO)C(=O)c2cccc(NC(=O)c3nc4ccccc4s3)c2O[C@@H]1CN(C)Cc1ccc(Oc2ccccc2)cc1 | 16.2% (inactive) |
| Cc1ccc(S(=O)(=O)N2C[C@H](O)COC[C@@H]3O[C@@H](CC(=O)NCC4CCCCC4)CC[C@H]32)cc1 | -0.708% (inactive) |
| O=C(C[C@@H]1C[C@@H]2c3cc(NC(=O)Nc4ccccc4F)ccc3O[C@@H]2[C@@H](CO)O1)NCCc1ccccc1 | 9.83% (inactive) |
| CCNC(=O)Nc1ccc2c(c1)C(=O)N(C)[C@@H]1CC[C@@H](CC(=O)NC3CCCCC3)O[C@H]1CO2 | 1.93% (inactive) |
| O=C(O)C[C@H]1C[C@@H]2c3cc(NC(=O)Nc4ccc(C(F)(F)F)cc4)ccc3O[C@@H]2[C@@H](CO)O1 | -2.34% (inactive) |
| O=C(C1CC1)N1CC(=O)N2[C@H](CO)[C@@H](c3ccc(-c4ccccc4F)cc3)[C@@H]2C1 | 6.24% (inactive) |
| CCCN1C[C@@H](C)[C@@H](OC)CN(C)C(=O)c2cc(NC(=O)C3CCC3)ccc2OC[C@H]1C | -10.1% (inactive) |
| O=C(O)c1ccc2c(=O)n3c(nc2c1)/C(=C/c1ccc(Cl)c([N+](=O)[O-])c1)CC3 | 12.5% (inactive) |

| Compound | inhibition |
| --- | --- |
| CO[C@H]1CN(C)C(=O)c2ccc(NC(=O)NC(C)C)cc2OC[C@@H](C)N(C(=O)CN(C)C)C[C@H]1C | 9.74% (inactive) |
| C[C@@H]1CN([C@H](C)CO)C(=O)c2cc(C#Cc3cccc(F)c3)cnc2O[C@H]1CN(C)Cc1ccccn1 | -11.1% (inactive) |
| CO[C@@H]1CN(C)C(=O)c2ccc(NS(=O)(=O)c3c(C)noc3C)cc2OC[C@H](C)NC[C@@H]1C | 14.4% (inactive) |
| COCC(=O)N1[C@H](CO)[C@@H](c2ccccc2)C12CN(Cc1cc(F)ccc1F)C2 | 3.15% (inactive) |
| N=C1C(c2nc3ccccc3s2)=C(O)CN1NC(=O)c1ccc([N+](=O)[O-])cc1 | 100% (active) |
| Cc1noc(C)c1NC(=O)Nc1ccc2c(c1)C(=O)N([C@@H](C)CO)C[C@H](C)[C@@H](CN(C)C(=O)Nc1ccccc1)O2 | -6.84% (inactive) |
| Cc1ccc(-c2c[n+](CC(=O)Nc3ccccc3)c3n2CCC3)cc1 | 43.3% (active) |
| Cc1noc(C)c1NC(=O)N(C)C[C@@H]1OCCCC[C@H](C)Oc2ccc(NS(=O)(=O)c3c(C)noc3C)cc2C(=O)N([C@@H](C)CO)C[C@@H]1C | -1.1% (inactive) |
| CCC(=O)N1CC(=O)N2[C@@H](CO)[C@H](c3ccc(C#CCC(C)C)cc3)[C@@H]2C1 | -4.62% (inactive) |
| COCCCn1c(CCC(=O)O)ccc1-c1ccc(F)cc1 | -1.42% (inactive) |
| C/C(=C\c1ccccc1)C1NC(=O)c2c(sc3c2CCCC3)N1 (stereo unspecified) | 6.29% (inactive) |
| CO[C@H]1CN(C)C(=O)c2cc(NS(=O)(=O)c3ccccc3)ccc2OC[C@H](C)N(C(=O)NC(C)C)C[C@@H]1C | 8.54% (inactive) |
| CO[C@@H]1CN(C)C(=O)c2ccc(NC(=O)NC(C)C)cc2OC[C@H](C)N(Cc2ccc(-c3ccccn3)cc2)C[C@H]1C | -3.93% (inactive) |
| C[C@@H]1CCCCO[C@@H](CN(C)C(=O)Cc2ccccc2)[C@H](C)CN([C@@H](C)CO)C(=O)c2cc(NC(=O)Nc3ccc4c(c3)OCO4)ccc2O1 | -5.63% (inactive) |
| O=C(C1CCCC1)N1CC(=O)N2[C@H](CO)[C@H](c3ccc(Br)cc3)[C@@H]2C1 | -9% (inactive) |
| C[C@@H]1CN([C@H](C)CO)S(=O)(=O)c2ccc(C#CC3CCCC3)cc2O[C@@H]1CN(C)Cc1cccnc1 | -39.6% (inactive) |
| CCNC(=O)C[C@@H]1CC[C@@H]2[C@@H](COc3ccc(NC(=O)Nc4ccccc4F)cc3C(=O)N2C)O1 | 2.36% (inactive) |
| CCOC(=O)c1ccc2[nH]c(C)c(CN3CCN(C)CC3)c(=O)c2c1 | 59.3% (active) |
| COc1ccc(NC(=O)N2CC[C@@H]3[C@@H](CO)N(C)c4ccc(-c5cccc(F)c5)cc4[C@@H]32)cc1 | 10.2% (inactive) |
| C[C@@H]1CCCCO[C@@H](CN(C)C(=O)c2ccccc2)[C@H](C)CN([C@@H](C)CO)C(=O)c2cc(NS(C)(=O)=O)ccc2O1 | -1.5% (inactive) |
| C[C@@H]1CN([C@H](C)CO)S(=O)(=O)c2ccc(C#CC3CCCC3)cc2O[C@@H]1CN(C)Cc1ccccc1C(=O)O | -5.77% (inactive) |
| Cc1[nH]c2ccc(C(=O)N3CCN(C)CC3)cc2c1C | 1.27% (inactive) |
